Screening data: PubChem, National Center for Advancing Translational Sciences (NCATS)
Sampled rows, rich in hits. Any-hit rate of the full collection: about 4.3%.
Giardia kill: Small Molecules that selectively kill Giardia lamblia: qHTS; actives 0.15% (n = 340,000); Giardia lamblia trophozoite viability; activity change, % at 7.66 µM, hits read low; in the data active means activity change below about -80%; inconclusive means between about -30% and that limit;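 further: parasites exposed to compound for two days anaerobically before the ATP read; on the % scale 0 is the no-effect control and ±100 the full control effect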
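Compounds were tested on trophozoites seeded at 100 cells/well and held 48 hrs at 37 deg C anaerobically. An ATP-based luminescent kit measured the remaining live cells.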
MCF10A rereplic: A quantitative high throughput screen for small molecules that induce DNA re-replication in MCF 10a normal breast cells; MCF 10A DNA re-replication, Hoechst nuclear intensity, 48 h; Potency, µM (series often up to 46.1 µM), without a hit: at the top dose activity, positive = re-replication, actives largely listed as activators; actives 2.9% (n = 350,000); AID 624296, 2012; further: potency means the concentration at half of the fitted maximal effect; % of control where 0% means no effect; nearly all actives have a fitted effect of over 50% in size
SW480 rereplic: A quantitative high throughput screen for small molecules that induce DNA re-replication in SW480 colon adenocarcinoma cells; SW480 DNA re-replication, Hoechst DNA content imaging, 48 h; actives 1.8% (n = 340,000); AID 624297, 2012; Potency, µM (top dose mostly 46.1 µM), inactives show top-dose re-replication activation, most hits filed as activators; further: potency means the concentration at half of the fitted maximal effect; % of control where 0% means no effect; nearly all actives have a fitted effect of over 55% in size
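Compounds, transferred as 23 nL by pin tool, were incubated with cells for 48 hr; DNA content per nucleus was then quantified by Hoechst staining and fluorescence plate imaging.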
uPA generation: qHTS for Inhibitors of Cell Surface uPA Generation | cell surface uPA generation assay, qHTS | Potency, µM (doses to about 38.3 µM), for the others: top-dose activity change, negative = inhibition, hits mostly inhibitors | actives 0.31% (n = 330,000) | AID 540303, 2011; active means well fitted inhibition curve with a large enough effect; inconclusive means small, poorly fitted or top-dose-only effect; inactive means no such curve, though single readings can be large or run the other way; tested in mouse RAW 264.7 cells; further: potency means the concentration at half of the fitted maximal effect; on the % scale 0 is the no-effect control and ±100 the full control effect; nearly all actives have a fitted effect of over 55% in size
Numbers without * were called inactive; ? = inconclusive; · = not tested or not shown; [ ] = another dose, or the depositor's remark. Unless noted, the call rests on the fitted dose curve; in most records, active means well fitted activation curve with a large enough effect; inconclusive means small, poorly fitted or top-dose-only effect; inactive means no such curve, though single readings can be large or run the other way.

SMILES	Giardia kill	MCF10A rereplic	SW480 rereplic	uPA generation
CCOC(=O)C1=C(CC)Nc2ccccc2N=C1NC(=O)Nc1ccc(Cl)c(Cl)c1	-3.6	6.51µM*	?	-5.0%
CCOc1ccc(N(CC(=O)Nc2ccccc2C)S(=O)(=O)c2c(C)noc2C)cc1	18.8	2.59µM*	3.26µM*	?
COc1ccccc1Cn1c(=O)c2ccccc2n2c(Sc3ncnc4sccc34)nnc12	-0.6	18.4µM*	20.6µM*	-18.2%
COc1ccc(Br)cc1CN1CCCCCCC1	-11.7	-7.0%	-3.4%	-5.5%
Nc1nonc1-n1nnc(C(=O)N/N=C/c2ccc(Cl)cc2Cl)c1CN1CCCC1	3.9	-2.8%	3.66µM*	2.5%
CC(=O)Nc1cccc(NC(=O)CSc2ncc(-c3ccc(Cl)cc3)n2Cc2ccco2)c1	20.7	16.4µM*	-14.4%	-7.5%
CCS(=O)(=O)N1CCCC(C(=O)NCCc2ccc(C)cc2)C1 (configuration not stated)	-1.6	-66.9%	13µM*	3.5%
Cc1cc(SCC(=O)OCC(=O)N(C)c2ccccc2)nc2ccccc12	-2.9	?	?	-3.9%
Cc1ccc(CNc2ncnc3[nH]ncc23)o1	6.0	·	·	·
CCCCn1c(=NC(=O)c2ccco2)c(C(=O)OCC)cc2c(=O)n3ccccc3nc21	10.7	?	-0.9%	-8.1%
C/C=C(/C)C(=O)OC1CC(C)(C)C[C@H]2C3=CC[C@@H]4[C@@]5(C)CCC(O[C@@H]6O[C@@H](C(=O)O)[C@@H](O)C(O[C@@H]7OC[C@H](O)[C@@H](O)[C@@H]7O[C@@H]7OC(CO)C(O)[C@@H](O)[C@@H]7O)C6O[C@@H]6OC(CO)C(O)C(O)C6O)[C@@](C)(CO)[C@@H]5CC[C@]4(C)[C@]3(C)CC(O)[C@@]12CO (some centres not stated)	-6.0	?	?	-9.0%
COc1cc(C(C[N+](=O)[O-])c2c(-c3ccccc3)cc3ccccn23)cc(OC)c1OC (configuration not stated)	-4.7	?	11.6µM*	-4.7%
Cc1cc(N/N=C/c2ccccc2Cl)nc(NCc2ccccc2)n1	-11.2	16.4µM*	?	-13.5%
C/C(=C(/CCO)SSCC1CCCO1)N(C=O)Cc1cnc(C)nc1N (configuration not stated)	-15.8	?	-5.5%	-4.9%
Cc1ccc(NC2=C(Cl)C(=O)c3ccccc3C2=O)cc1	-3.6	7.31µM*	4.11µM*	-2.3%
CCN1/C(=C/c2ccc3cc(C)ccc3[n+]2C)Sc2ccc3sccc3c21	4.6	?	?	10µM*
Cc1nc2ccc(NS(=O)(=O)c3ccc(F)cc3)cc2s1	0.1	-39.0%	13.2%	0.0%
COc1ccc(OC)c(N2C(=O)CC(NNC(=O)c3ccc4c(c3)OCO4)C2=O)c1 (configuration not stated)	-0.1	7.3%	-27.4%	7.0%
COc1ccc(NC(=O)/C(C#N)=C/C=C/c2ccco2)cc1	4.3	14.6µM*	8.2µM*	-11.6%
Cc1ccc(N(CC(=O)Nc2ccc(F)c(Cl)c2)S(=O)(=O)c2c(C)noc2C)cc1	-4.8	11.6µM*	8.9%	3.7%
COc1ccc(-c2cnc(SCC(=O)Nc3ccc4c(c3)OCO4)n2Cc2ccco2)cc1	-16.8	?	-2.3%	-2.5%
Cc1ccc(S(=O)(=O)c2cc3c(=O)n4ccccc4nc3n(Cc3ccco3)c2=N)cc1	-13.0	8.7%	-1.2%	·
NNC(=O)c1sc2nc(N3CCOCC3)c3c(c2c1N)CCCC3	11.4	20.6µM*	16.4µM*	-16.8%
O=C(CSc1nc2ccccc2s1)N1CCCCC1	-0.1	-7.5%	13.2%	-4.4%
Nc1c(C(=O)N/N=C/c2cccnc2)oc2nc(-c3ccccc3)cc(-c3ccco3)c12	-10.9	18.4µM*	?	1.1%
SMILES	Giardia kill	MCF10A rereplic	SW480 rereplic	uPA generation
COC(=O)[C@@]1(Cc2ccccc2)[C@H]2C(=O)N(Cc3ccccc3)C(=O)[C@H]2[C@H]2CN=C(SCC3CC3)N21	12.7	?	28.8%[9.22 µM]	?
CC(=O)C1(C)CCC2C3C=C(C)C4=CC(=O)CCC4(C)C3CCC21C (configuration not stated)	10.6	16.4µM*	0.2%	5.2%
Cc1ccc(C)c(N/C(N)=N/c2nc(C)cc(C)n2)c1	9.9	10.0%	4.3%	-7.0%
O=[N+]([O-])/C=C/c1cn(Cc2ccccc2)c2ccccc12	-12.8	?	?	?
O=[N+]([O-])c1ccccc1S(=O)(=O)Oc1ccc(/C=N/n2cnnc2)cc1	-80.8*	14.6%	0.2%	-3.1%
Cc1cccc2cc3c(NC(=O)C(C)(C)C)nn(CC(C)C)c3nc12	-1.0	?	20.6µM*	0.4%
COc1ccc(-c2csc(N(CC3CCCO3)C(=O)c3ccco3)n2)cc1 (configuration not stated)	-2.8	16.4µM*	?	0.2%
CC(=O)Oc1ccc(N(C(C)=O)S(=O)(=O)c2ccc(C)cc2C)c2ccccc12	5.0	?	?	10µM*
CCOc1ccccc1C(=O)NC(C(=O)N(C)Cc1ccc2c(c1)OCO2)C(C)C (configuration not stated)	3.2	12.9%	7.6%	1.0%
O=c1cc(NS(=O)(=O)c2ccccc2)nc(SCc2c(Cl)cccc2Cl)[nH]1	-2.3	-2.6%	-3.9%	1.9%
O=C(NC(CC(=O)N1CCN(c2ccccc2O)CC1)c1ccccc1)c1ccccc1Cl (configuration not stated)	2.5	17.6%	11.4%	-3.9%
O=C(c1cc(C2CC2)nn1-c1ccccc1)N1CCN(Cc2c(F)cccc2Cl)CC1	-16.4	12.7%	-2.0%	11.4%
C=C1CC[C@H](O)C/C1=C/C=C1\CCC[C@]2(C)[C@@H]([C@H](C)CC[C@@H](O)C(C)(C)O)CC[C@@H]12	·	?	20.6%	·
Cc1cc(=O)oc2cc(OCc3ccc(C(=O)OCC(=O)N(C)C4CCS(=O)(=O)C4)cc3)ccc12 (configuration not stated)	-0.7	-5.2%	-2.9%	-3.2%
CC(=O)c1ccc(Nc2cc(C)nc3ccccc23)cc1	8.9	?	18.4µM*	-13.0%
COC(=O)CCC(=O)OC	-21.8	?	4.61µM*	-5.9%
CCN1CCN(c2ccc(S(=O)(=O)N3CCOCC3)cc2NC(=O)C(C)Oc2cccc(Cl)c2)CC1 (configuration not stated)	20.1	-8.1%	-193.3%	-1.6%
Cc1ccc(NC(=O)Cn2ncc(Cl)c(Cl)c2=O)cc1S(=O)(=O)N1CCCCC1	6.5	4.11µM*	8.2µM*	?
Cc1ccccc1NC(=O)CSc1nnc2ccc(-c3cccnc3)nn12	6.0	-22.0%	?	1.1%
CC(=O)Nc1ccn(C2OC(C(COC(C)=O)NC(=O)C3CCCN3C(=O)OC(C)(C)C)C(OC(C)=O)C2OC(C)=O)c(=O)n1 (configuration not stated)	2.8	·	·	·
O=C(NP(=O)(N1CCOCC1)N1CCOCC1)C1=C(N2CCOCC2)/C(=C\c2ccccc2)CC1	15.7	23.1µM*	?	1.6%
COc1ccc(C(CC(=O)c2ccc(C)cc2)C(C#N)C#N)cc1OC (configuration not stated)	-14.2	20.6µM*	?	0.3%
C=CCN=C1NN=C(c2cc(C)n(CCOC)c2C)CS1	11.6	-0.4%	-1.0%	2.2%
